Screens deposited in PubChem BioAssay by National Center for Advancing Translational Sciences (NCATS).
Tau fluor counter – counter-screen for tau fibril formation inhibitors; tau K18 P301L Alexa594 fluorescence, heparin fibrillization; Potency, µM (series often up to 57.7 µM), for the others: top-dose activity change, negative = decrease; 280,000 tested, 0.93% active; further: nearly all actives have a fitted effect of over 55% in size
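Human tau K18 P301L (15 uM unlabeled, 0.24 uM Alexa 594-labeled) in 100 mM sodium acetate pH 7 with 20 uM heparin, 6 hr at 37 C. ThT 30 uM added, 1 hr ambient; Alexa 594 FP and total fluorescence read at 555/632 nm.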
HPGD inh – inhibitors of human 15-hydroxyprostaglandin dehydrogenase (HPGD); P15428; purified HPGD, NADH fluorescence kinetic, PGE2 substrate; Potency, µM, inactives show top-dose activity change, negative = inhibition, most hits filed as inhibitors; 150,000 tested, 4.3% active; AID 894; active means well fitted inhibition curve with a large enough effect, not every such curve was filed as active; inconclusive means small, poorly fitted or top-dose-only effect, or another doubt; inactive means no such curve, though single readings can be large or run the other way
Target sequence (P15428 whole entry, looked up): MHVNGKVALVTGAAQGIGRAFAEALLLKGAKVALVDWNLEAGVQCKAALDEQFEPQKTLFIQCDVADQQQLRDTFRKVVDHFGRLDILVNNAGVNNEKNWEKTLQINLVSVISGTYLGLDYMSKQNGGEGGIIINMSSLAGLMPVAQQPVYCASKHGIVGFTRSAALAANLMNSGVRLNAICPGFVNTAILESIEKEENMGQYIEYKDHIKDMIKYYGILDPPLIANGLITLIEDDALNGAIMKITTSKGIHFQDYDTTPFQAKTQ
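NADH formation kinetics: reaction with 30 uM PGE2 and 1 mM NAD+ (final), 20 nM enzyme, Tris-HCl pH 8 with Tween 20, after 15 min compound preincubation at room temperature. Fluorescence change, last versus first of five reads.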
Tau fibril ThT – tau fibrillization inhibition (ThT binding); recombinant tau K18 P301L (four-repeat tau fragment), heparin-induced fibrillization, ThT fluorescence; Potency, µM (doses to about 57.4 µM), without a hit: at the highest dose activity, negative = inhibition, usual class: inhibitors; 270,000 tested, 2.1% active; AID 1460; further: nearly all actives have a fitted effect of over 55% in size
Target sequence (P10636 561-689 P618L limits assumed): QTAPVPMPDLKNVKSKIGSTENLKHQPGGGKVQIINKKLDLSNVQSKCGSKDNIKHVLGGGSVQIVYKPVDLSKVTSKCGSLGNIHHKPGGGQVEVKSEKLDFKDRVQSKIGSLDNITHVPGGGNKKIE
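Heparin-induced fibrillization of the P301L-mutant K18 repeat-domain fragment of human tau was followed by ThT binding in quantitative high-throughput format.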
ALDH1A1 block – inhibitors of human aldehyde dehydrogenase 1A1; P00352; Purified ALDH1A1, NADH fluorescence, propionaldehyde substrate; Potency, µM (titrated, usually from 75.3 µM), without a hit: at the highest dose activity, negative = inhibition, usual class: inhibitors; 220,000 tested, 7.3% active; active means well fitted inhibition curve with a large enough effect, not every such curve was filed as active; inconclusive means small, poorly fitted or top-dose-only effect, or another doubt; inactive means no such curve, though single readings can be large or run the other way;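 further: plate controls were no enzyme wells and a reference inhibitor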
NPSR antag – antagonists of human neuropeptide S receptor cAMP signaling; Potency, µM (series often up to 38.3 µM), without a hit: at the top dose activity change, negative = inhibition, actives largely listed as inhibitors; Q6W5P4; 220,000 tested, 1% active; CHO-NPSR cells, cAMP TR-FRET, antagonist mode; further: nearly all actives have a fitted effect of over 50% in size
Tau fibril FP – inhibitors of human tau fibril formation; Potency, µM (top dose mostly 57.7 µM), for inactives: at the highest dose activity, negative = inhibition, hits mostly inhibitors; K18 P301L tau heparin fibrillization, Alexa594 FP, 6 h; 280,000 tested, 0.39% active; AID 1468; P10636; further: nearly all actives have a fitted effect of over 55% in size
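Steps: dispense K18 P301L tau (15 uM plus 0.24 uM Alexa 594 tracer, final) in pH 7 sodium acetate; add compound; add heparin (20 uM final); incubate 6 hr, 37 C; add ThT (30 uM final); after 1 hr ambient, read FP.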
Numbers without * were called inactive; ? = inconclusive; . = not tested or not shown; [ ] = another dose, or the depositor's remark. Sampled rows, rich in hits. Any-hit rate of the full collection: about 9.5%. Unless noted, the call rests on the fitted dose curve; in most records, active means well fitted curve in the direction sought with a large enough effect; inconclusive means small, poorly fitted or top-dose-only effect, or another doubt; inactive means no such curve, though single readings can be large; an effect the other way counts as inactive or inconclusive. Unless noted, on the % scale 0 is the no-effect control and ±100 the full control effect; potency means the concentration at half of the fitted maximal effect.

SMILES | Tau fluor counter | HPGD inh | Tau fibril ThT | ALDH1A1 block | NPSR antag | Tau fibril FP
COC(=O)c1ccc(NC(=S)Nc2ccccc2)cc1 | -3% | -6% | 1% | -3% | 6%[46.1 µM] | -4%
COCCNC(=O)CSc1nc(-c2ccccc2)cs1 | -2% | 32µM* | -3% | 0% | 5%[46.1 µM] | -2%
Cc1ccc(CNC(=O)CCCn2c(=O)c3ccccc3n(CC(=O)Nc3ccc(C)c(C)c3)c2=O)cc1 | -21% | . | 1% | . | . | -11%
N.N.O=C(O)C1(C(=O)O)CCC1.[Pt] | -25% | ? | 3.2µM* | ? | -8%[46.1 µM] | 2.8µM*
Oc1ccc(Br)cc1-c1cc(-c2ccccc2)n[nH]1 | ? | 25µM* | -7% | 4% | -60% | ?
CC(=O)Nc1ccc(S(=O)(=O)N(Cc2ccco2)CC2CCCO2)cc1 (centres undefined) | -3% | -24% | -9% | 13µM* | -18%[46.1 µM] | -1%
S=c1[nH]nc(Nc2cccc(Cl)c2)s1 | -21% | . | ? | 2.5µM* | -9% | -8%
O=C(O)CCC(=O)NNC(=O)c1cccc(Br)c1 | 7% | 1% | -8% | 3% | 15% | 5%
Cc1cccc(C)c1-n1c(C)cc(/C=N\Nc2ccc([N+](=O)[O-])cn2)c1C | ? | -20% | 5µM* | 10µM* | -18%[46.1 µM] | ?
O=C(Nc1cc(Sc2nc3ccccc3s2)cc([N+](=O)[O-])c1)c1ccccc1F | 13µM*[quencher] | -16% | -15% | 7% | -23%[46.1 µM] | ?
COc1ccc(CNC(=O)C(=O)NCc2cccnc2)cc1 | 3% | . | -5% | 0% | 5% | 3%
COc1ccccc1CNc1ncnc2c1nnn2C | -5% | . | -5% | . | . | -12%
N#CC1CC(c2ccccc2)=NN1c1ccccc1[N+](=O)[O-] (centres undefined) | ? | . | ? | -9% | -13% | -10%
O=[N+]([O-])c1cc(C(F)(F)F)ccc1NCCCCNS(=O)(=O)c1ccc(Cl)cc1 | ? | -12% | ? | 2% | -10% | 8%
COc1ccc(C(=O)CSC2=C(C#N)C3(CCCCC3)C(C#N)=C(N)N2)cc1 | ? | . | -12% | 8.9µM* | -22%[46.1 µM] | 8%
CCOc1ccc(NS(=O)(=O)c2ccc3[nH]cc(C(=O)NCC4CCCO4)c(=O)c3c2)cc1 (centres undefined) | ? | ? | ? | ? | -15%[46.1 µM] | ?
Cc1cc(/C=C2\SC(=S)N(Cc3ccco3)C2=O)c(C)n1-c1cccnc1 | ? | -15% | ? | 0.28µM* | ? | -2%
Cc1ccc(NC(=S)NNC(=O)c2ccc(N3CCOCC3)c([N+](=O)[O-])c2)cc1Cl | ? | -11% | 11µM* | 7.9µM* | -7% | ?
CC(C)Nc1nnc(SCC(=O)NCc2ccc3c(c2)OCO3)s1 | 2% | . | 1% | 18µM* | 12% | 3%
CN(C)c1ccc(-c2nc(N3CCNCC3)c3ccccc3n2)cc1 | ? | -18% | 14µM* | -15% | . | 1%
COCc1[nH]nc2c1C1(C(=O)Nc3ccc(F)cc31)C(C#N)=C(N)O2 (centres undefined) | -2% | -5% | 0% | 5% | -5%[46.1 µM] | -1%
COc1ccccc1-c1cnnc(N/N=C/c2ccc(-c3cccc(Br)c3)o2)n1 | ? | -3% | 3.5µM* | 3% | -19% | 0%
COc1cc(/C=C(\C#N)C(=O)NCC2CCCO2)c([N+](=O)[O-])cc1OC (centres undefined) | -7% | 28µM* | -16% | ? | -5%[46.1 µM] | -1%
COc1ccc(S(=O)(=O)N2CCCCC2)cc1NC(=O)CSc1ncnc2ccccc12 | -25% | -24% | ? | -4% | 15%[46.1 µM] | 1%
COc1cccc(N2CCN(c3ncc4c(n3)CCN(Cc3ccc(Br)cc3)C4)CC2)c1 | -16% | . | -17% | . | . | 9%
SMILES | Tau fluor counter | HPGD inh | Tau fibril ThT | ALDH1A1 block | NPSR antag | Tau fibril FP
CC(C)Sc1oc(-c2ccco2)nc1S(=O)(=O)c1ccc(F)cc1 | -27% | -24% | ? | 20µM* | ? | -13%
COc1ccc(-c2c(O)c3c(OC)c4c(cc3oc2=O)OC(C)(C)C=C4)cc1 | -18% | -22% | ? | ? | . | 12%
O=C(/C=C1\C(=O)Nc2ccccc21)/C=C1\C(=O)Nc2ccccc21 | -25% | . | 28µM* | ? | ? | ?
C=CCNC(=S)NNC(=O)c1cccn(Cc2cccc(Cl)c2)c1=O | -10% | -3% | 1% | 5% | -5%[46.1 µM] | -2%
O=c1cc(-c2ccccc2Cl)oc2c([N+](=O)[O-])c(O)cc(O)c12 | -6%[81.3 µM] | 28µM* | ? | -11% | -15% | 7%[81.3 µM]
NS(=O)(=O)c1cccc(NC(=O)CN2CCc3ccccc32)c1 | ? | . | -9% | 7.9µM* | -2% | 9%
COc1cccc(-c2ccc3ncnc(N4CCN(C)CC4)c3c2)c1 | . | . | . | 30% | . | .
CCc1cc2c3c(c1)C(C)CC(C)(C)N3C(=O)C2=O (centres undefined) | -2% | -11% | ? | 0.32µM* | ? | 5%
CCC(=O)c1c(NC(C)C)cc(C)oc1=O | -10% | . | -8% | -7% | 33% | 3%
O=C(CC(c1ccccc1)c1cc(Br)ccc1O)N1CCCCC1 (centres undefined) | -28% | . | -15% | . | -12% | -4%
Cc1cccc(CSc2nc(N)c(C#N)c(-c3cccs3)c2C#N)c1 | ? | ? | -3% | ? | ? | ?
N#CCCn1c(=O)cnc2cnc(Oc3ccccc3)nc21 | . | . | . | -2% | . | .
Cc1ccc(CSC2=NC(C)(C)Nc3ccccc32)c(C)c1 | 14µM*[quencher] | . | ? | . | . | 4%
Cc1ccccc1OCc1nnc(SCC(=O)Nc2ccc3nc(SCC(=O)NC(C)(C)C)sc3c2)n1C | -15% | -17% | 6% | ? | -23%[46.1 µM] | -13%
O=C(Nc1cccc([N+](=O)[O-])c1)Nc1ccc2c(c1)OCCO2 | 14µM*[quencher] | . | ? | 6% | -14% | 5%
Cc1ccc(OCc2nn3c(-c4n[nH]c5c4CCC5)nnc3s2)cc1 | -4% | -4% | -22% | 5% | -15%[46.1 µM] | -1%
CCCCN(Cc1cc2ccccc2[nH]c1=O)C(=O)c1cccc(Cl)c1 | -9% | . | 2% | . | . | -2%
Cc1ccc(S(=O)(=O)Nc2ccc(N3CCOCC3)nc2)cc1 | -11% | . | -4% | -5% | 3% | 10%
O=C(Oc1ccc(N(Cc2cccs2)C2=NS(=O)(=O)c3ccccc32)cc1)c1ccccc1 | -16% | -25% | -8% | ? | -22%[46.1 µM] | ?
COC(=O)CC1(c2cccc3ccccc23)C(=O)c2ccccc2C1=O | ? | 4% | 16µM* | -1% | ? | -5%
CCOc1ccccc1OCCCNCc1ccco1 | 3% | 2% | 4% | ? | 13% | -3%
O=C(Nc1ccc(CN2CCCCC2)cc1)c1ccc2c(c1)OCO2 | 1% | 28µM* | 2% | -1% | 7%[46.1 µM] | 3%
